A selection: hits, their analogues and other compounds. The true share with any hit is near 1.8%.
PTHR1 ag – agonists of human PTHR1 parathyroid hormone receptor | Q03431 | HEK293 GP2 PTHR1 cells, GloSensor cAMP luminescence, 1 h | Potency, µM (highest dose often 115 µM), inactives show at the highest dose activation, most hits filed as activators | AID 743266 | hit rate 0.075% among 410,000; also: nearly all actives have a fitted effect of over 55% in size
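HEK-293-derived GP2 cells expressing PTHR1 and a GloSensor cAMP reporter, 3,000/well, plated overnight, given luciferin plus IBMX (each 0.5 mM as added) for 1 h at 37 °C, then compound for 1 h at 37 °C. Luminescence was read after 15 min at room temperature.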
KAT2A inh – inhibitors of human GCN5L2 histone acetyltransferase; Q92830; GCN5L2 HAT assay, ThioGlo1 CoA-SH fluorescence; Potency, µM (series often up to 58.9 µM), inactives show at the top dose activity change, negative = inhibition, most hits filed as inhibitors; hit rate 0.21% among 390,000; also: % is scaled to controls: 0 for no effect and ±100 for the full control effect
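ThioGlo1-coupled HAT assay: 20nM GCN5L2, 70uM acetyl-CoA, 75uM H3(1-25) peptide, pH 7.5. Fluorescence read at 340/540nm at start and after 20 min at room temperature.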
RGS4 inhibitor – blocks human RGS4-accelerated GTP hydrolysis; P49798; Potency, µM (doses to about 114 µM), for inactives: at the highest dose activity change, negative = inhibition, most hits filed as inhibitors; Transcreener GDP fluorescence polarization, RGS4-accelerated GTP hydrolysis; AID 504845; hit rate 0.039% among 390,000; also: % is scaled to controls: 0 for no effect and ±100 for the full control effect; nearly all actives have a fitted effect of over 75% in size
Target sequence (P49798 whole entry, looked up): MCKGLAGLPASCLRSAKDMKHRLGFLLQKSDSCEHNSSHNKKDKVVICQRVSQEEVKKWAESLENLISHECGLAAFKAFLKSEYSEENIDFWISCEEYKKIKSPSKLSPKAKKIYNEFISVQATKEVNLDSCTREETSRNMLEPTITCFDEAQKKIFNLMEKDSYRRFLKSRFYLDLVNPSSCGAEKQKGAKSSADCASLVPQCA
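MLSMR compounds (23 nl, pin-transferred) preincubated 10 min at room temperature with a 500nM (2x) first reagent, then RGS4 at 900nM (2x) plus Transcreener GDP mix added; fluorescence polarization (620/688 nm) read before and after 90 min at 30 °C.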
GLP1R ag – agonists of human GLP-1 receptor; AID 624172; hit rate 0.007% among 380,000; HEK293 GLP-1R CRE-luciferase, luminescence, 4-6 h; cells express a hypersensitive GLP-1R form; Potency, µM (highest dose often 45.6 µM), for inactives: at the top dose activation, hits mostly activators; also: % of control where 0% means no effect
GLP1R inv ag – inverse agonists of human GLP-1 receptor; Potency, µM (highest dose often 38.3 µM), inactives show top-dose activity change, negative = inhibition, hits mostly inhibitors; hit rate 1.6% among 410,000; P43220; HEK293 GLP-1R CRE-luciferase, luminescence, 24 h; GLP-1R form is constitutively active; AID 624417; also: % is scaled to controls: 0 for no effect and ±100 for the full control effect; nearly all actives have a fitted effect of over 55% in size
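Cells are plated, allowed 12 hours at 37 deg C, then treated with compounds for 24 hr before luciferase detection reagent is added and luminescence is read after 12 min at room temperature. The HEK293 line carries constitutively active GLP-1R with a cAMP-responsive reporter.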
HEK293 tox – cytotoxicity in counter-screen for GLP-1R inverse agonists; HEK293 cAMP-luciferase reporter cells, luminescence, 24 h; Potency, µM (doses to about 38.3 µM), for the others: at the top dose activity change, negative = inhibition, hits mostly inhibitors; hit rate 0.13% among 410,000; AID 624418;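 also: loss of luciferase light is scored as toxicity; % is scaled to controls: 0 for no effect and ±100 for the full control effect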
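A 23 nL compound transfer followed 12 hours of cell culture at 37 deg C; exposure then lasted 24 hr. Luciferase assay detection reagent was dispensed and plates read for luminescence after a 12 min room-temperature wait.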
Active calls of the source: *; i = inactive; ? = inconclusive; · = no result given; ! = repeats disagree; [ ] = remark or other dose. Calls follow the shape of the dose curve; as a rule, active = well fitted curve in the direction sought with a large enough effect; inconclusive = small, poorly fitted or top-dose-only effect, or another doubt; inactive = no such curve, though single readings can be large; an effect the other way counts as inactive or inconclusive. Potency is read from the fitted curve at half-maximal effect.

SMILES	PTHR1 ag	KAT2A inh	RGS4 inhibitor	GLP1R ag	GLP1R inv ag	HEK293 tox
CCCCCCSc1ccc([C@H]2N[C@@](Cc3ccccc3)(C(=O)OC)[C@H]3C(=O)N(C)C(=O)[C@@H]23)cc1	-17.8%	-13.8%	4.0%	11.7%	11.2µM*	-6.2%
Cc1cc(N2CCOCC2)nc2ccc(NC(=O)CCC(=O)N3CCN(c4cccc(C(F)(F)F)c4)CC3)cc12	-31.4%	-10.3%	21.2%	-2.4%	10µM*	-17.7%
Cc1ccc(CNC(=O)Cn2cnc3c(NC(=O)OCc4ccccc4)ncnc32)o1	-15.9%	-0.2%	-1.8%	5.3%	26.9%	11.7%
CC(C)CCNC(=S)Nc1ccc([N+](=O)[O-])cc1	-41.2%	-1.4%	-26.7%	-1.3%	11.2µM*	?
O=C(NCc1ccccc1Cl)c1ccc(NC(=O)N2CCSc3ccccc32)cc1	-19.4%	-0.4%	-2.8%	·	?	-2.9%
O=C(N/N=C/c1ccc[nH]1)c1sc2ccccc2c1Cl	i	3.0%	13.1%	2.0%	10µM*	?
CCC(C)NC(=O)[C@H](CSCc1ccccc1)N1Cc2ccccc2C1=O (stereo not given in full)	-3.5%	-1.1%	-13.0%	-6.2%	11.2µM*	-1.8%
CCOc1cccc(NC(=O)c2sc3nc(-c4ccc(F)cc4)ccc3c2N)c1	-25.6%	35.5µM*	-13.4%	·	-23.4%	125.6%
CC(Oc1ccc(F)cc1)C(=O)NCC1(N(C)C)CCCCC1 (stereo not given)	6.6%	-8.7%	21.2%	·	-6.9%	0.6%
CCCOc1ccc(C2C(=O)N(C3CCC(C)CC3)CC(=O)N2Cc2cccc(OC)c2)cc1OC (stereo not given)	18.2%	-8.6%	9.4%	·	10.1%	2.6%
O=[N+]([O-])c1ccc(CN2CCOCCOCCN(Cc3ccc([N+](=O)[O-])cc3)CCOCC2)cc1	i	-1.0%	-24.9%	11.2%	10µM*	5.1%
c1ccc(C(c2ccccc2)c2noc(CN3CCN(C4CCCC4)CC3)n2)cc1	-21.6%	-3.3%	-22.2%	6.3%	12.6µM*	0.3%
O=C(c1cccc2ccccc12)N1CCN(Cc2ccccc2F)CC1	-24.2%	-26.0%	15.3%	-5.8%	?	-4.9%
CC(C)C(=O)Nc1nnc(S(=O)(=O)N2CCCCCC2)s1	-16.7%	-5.3%	-7.6%	0.6%	-4.6%	10.9%
CC(=O)c1c(C)[nH]c(C(=O)Nc2ccc(C)cn2)c1C	-15.4%[57.5 µM]	-2.4%	-1.4%	-12.6%	5.62µM*	-7.3%
CC(C)=C1C(=O)NN(c2ccc(C)c(Cl)c2)C1=O	-14.7%	-9.0%	-1.4%	-33.9%	?	12.1%
NCCCCC(NC(=O)C1CCCN1C(=O)C1CSSCC(N)C(=O)NC(Cc2ccccc2)C(=O)NC(Cc2ccccc2)C(=O)NC(CCC(N)=O)C(=O)NC(CC(N)=O)C(=O)N1)C(=O)NCC(N)=O (stereo not given)	·	·	·	-0.2%	·	·
